Measurements as given in ChEMBL document CHEMBL4513216, “Probing the Open Global Health Chemical Diversity Library for Multistage-Active Starting Points for Next-Generation Antimalarials” (ACS Infect Dis, 2020).
Among all 69,000 compounds or so, about 8,600 (12%) showed an effect of 50% or more. This is one part of a sample in which strong results are shown more often than they occur.

These molecules were tested on Plasmodium berghei (assay: Screen against P. berghei liver stage (PbLuc), transformed with Luciferase, at 10uM). Conditions: tested at 10 uM.
Type: functional, HepG2

SMILES | INHIBITION [%]
CCCN(CCC)c1ncc(S(=O)(=O)c2cccc(C)c2)c(N)n1 | 6.29
O=C(c1cccs1)N1CCC(Cn2nc(-c3ccco3)ccc2=O)CC1 | 33.5
CN(C)c1cncc(C2CCN(CC3(O)CCCCC3)CC2)n1 | 37.6
CC(NC(=O)C1CCN(C(C)C)CC1)c1nncn1C1CCCC1 (configuration not stated) | 17.8
CCN(C)c1ncnc2c1CCN(C(=O)c1ccccn1)CC2 | -54.5
FC(F)(F)Oc1ccc(-c2noc([C@@H]3Cc4nc[nH]c4CN3)n2)cc1 | 64.8
CCn1nnc2c1C(COCCN(C)C)CN(c1nncs1)C2 (configuration not stated) | 57.1
c1cncc(COCC2CN(Cc3cccnc3)Cc3ccnn3C2)c1 (configuration not stated) | -60.2
Cc1nc(C)c(C(=O)NCCn2nc3ccccn3c2=O)s1 | 4.283
Cc1ccsc1CN1CC[C@H]2O[C@H](C(=O)N3CCCO3)CC[C@H]21 | -18.4
c1cnc(N2CCO[C@H]3[C@H](OCCN4CCCC4)CC[C@@H]32)nc1 | 43.8
Cc1ccc2cc(C(=O)N3CCC(O)(C(F)(F)F)CC3)ccc2n1 | 51.7
CNCc1ccc([C@@H]2CN(C)C[C@H]2C(N)=O)cc1 | 49.5
Cc1nc(N)sc1C(=O)N1CCC(C(O)Cc2ccccc2)CC1 (configuration not stated) | 46.7
Cc1cc(CCC(N)=O)cc(C2CCCN2Cc2ccccn2)n1 (configuration not stated) | 18.3
CN(CC(=O)N1CCCCC1c1nccs1)C1CC1 (configuration not stated) | 13.6
c1ccc2nc(N3CCCCC3)c(NCc3nnc4n3CCC4)nc2c1 | 0.897
Cc1ccc(Oc2c(F)cccc2OC[C@@H](N)CC(C)C)cc1 | 79.6
Cc1noc(CNc2ccc(CC(=O)N3CCSCC3)cc2)n1 | 32.5
Cc1ccc(N2CCCN(C(=O)CC3C=CCC3)CC2)nn1 (configuration not stated) | -0.113
Cc1ccc(C(=O)N2CCO[C@H]3[C@H](OCCN(C)C)CC[C@@H]32)cn1 | -9.26
CCC/C=C/c1ccc(CN2CCCC2)cn1 | -4.51
Cc1cccc(-c2nccn2C2CC(=O)N(C(C)C)C2)n1 (configuration not stated) | 25.9
Cc1nc(C)n(CC2CN(Cc3ccccc3C#N)CCO2)n1 (configuration not stated) | 5.9

SMILES | INHIBITION [%]
c1ccc(OCCN2CCCCC2Cn2cncn2)cc1 (configuration not stated) | 40.9
Cn1cc(N2CC3(CCN(CC4CCC4)CC3)OCC2=O)cn1 | 42.5
O=C1CC(c2ccncc2)C2(CCN(Cc3ccc(F)cc3)CC2)N1 (configuration not stated) | 1.71
CCN1CCOCC12CCN(C(=O)Cc1ccccc1)CC2 | 28.7
Cc1ccc(CN2C[C@@H](OCc3csc(C)n3)[C@H]3COC[C@H]32)s1 | -14.4
c1ccc(-c2cccc(N3CCC(NCCc4cscn4)CC3)c2)cc1 | 69.9
CC(C)N(CCC#N)C(=O)c1cnc(-c2ccc3c(c2)OCO3)s1 | -73.9
COCCC(=O)N1CCC2(COCc3cnc(NCC4CC4)nc32)C1 (configuration not stated) | 61.5
CC(C)Sc1ncccc1C(=O)NCc1ccc(O)cc1 | 60.7
O=C1CNc2ncnc(N3CCN(Cc4ccccc4F)CC3)c2N1 | 39.1
Cc1cccc(NC(=O)c2sc(C)nc2C)n1 | -9.57
NS(=O)(=O)c1cnc(NCC2(c3ccccc3)CCC2)s1 | 9.37
Cc1cc(C(=O)NC2CCc3c(ccc(=O)n3CC(C)C)C2)no1 (configuration not stated) | 2.7
Cc1cc(N2CCN(Cc3cn(C)nc3C)CC2)cc(C2CCNC2)n1 (configuration not stated) | 18.225
CC(C)C(=O)N1CCCC(c2cc(C(F)F)n3ncnc3n2)C1 (configuration not stated) | 39.8
CCOC(=O)CNc1nc(COC)nc2c1cnn2C | -4.23
Cc1noc(C)c1CCC(=O)N[C@@H]1CCC[C@@H](Oc2cccnc2)[C@@H]1O | -27.1
CC(C)Cc1nc(CNCc2cccc(N3CCCC3=O)c2)no1 | -20.5
CCC(CNC1CCN(C(C)=O)CC1)Oc1ccccc1Cl (configuration not stated) | 42
CC(CNC(=O)NCCCc1cc(N)n(-c2ccccc2)n1)N(C)C (configuration not stated) | 30.3
c1cnn(CC2CCCN2Cc2cn3ccsc3n2)c1 (configuration not stated) | 28
c1ccc(N2CCN(Cc3cnc(C4CCCCO4)nc3)CC2)nc1 (configuration not stated) | 51.7
Cc1csc(CNC(=O)N(C)Cc2cnn(C)c2)n1 | 54.4
Cc1nc(CN2CCC3(CCCN(Cc4ccoc4)C3)C2=O)cs1 (configuration not stated) | -5.31

SMILES | INHIBITION [%]
CCC(C)Oc1cc(C(=O)Nc2nnc(C(C)C)[nH]2)ccn1 (configuration not stated) | 42.6
CCN1CCC(CNC(=O)c2cc(Cl)c[nH]2)CC1 | 7.39
CCOc1cc([C@H]2N[C@@H](c3nc(C)cs3)Cc3ccsc32)ccc1OC | 75
O=C1CC2(CCCNC2)C(=O)N1Cc1ccccc1 (configuration not stated) | 27.4
CC(C)(C)c1ncc(C(=O)NCCNC(=O)c2ccc(O)cc2)s1 | 29.2
O=C(c1ccc2c(c1)CCO2)N1CCN(c2cnccn2)CC1 | -32
Oc1nc(N2CCOCC2)nc2nccc(-c3ccccn3)c12 | -21.3
Cc1cnn(C2CCCN(C(=O)Cc3c(C)nn(C)c3C)C2)c1 (configuration not stated) | 53.9
O=C(N1CCCC1)N1CCO[C@H]2[C@@H](Oc3ccccn3)CC[C@@H]21 | 35.3
O=C(c1csc(-c2ccco2)n1)N1CCOc2ncccc21 | -178
CC(=O)N1CCC(NC(=O)N2CCN(c3cnccn3)CC2)CC1 | 48.2
OC12CCC(CC1)N(Cc1ccc(F)cc1)C2CN1CCOCC1 (configuration not stated) | 9.36
COCc1nnc(NC(=O)c2cn(C(C)C)c3ccc(OC)cc23)s1 | -42.5
Cc1ccc(-c2nc(CCNC(=O)NCC(C)(C)C(N)=O)co2)cc1 | 27.6
COCCN(C)C(=O)c1cc2c(s1)CCN2C(=O)C1CC1 | 37.5
Cn1cc(-c2csc(N3CCSCC3)n2)cn1 | -42.1
Cc1cc(NCC2CCN(c3ccccc3)C2)n2ncnc2n1 (configuration not stated) | 78.9
COc1nccnc1-c1cc(NC2CCNCC2)nc2[nH]ccc12 | -2.69
CCCC1c2cccn2CCN1C(=O)Cn1cnc2sc(C)cc2c1=O (configuration not stated) | 11.35
CC1(C)[C@@H]2CC=C(CN3CCCn4nc(C(=O)NCCO)cc4C3)[C@H]1C2 | 68.4
Cc1ccsc1CN(CCN(C)C)C(=O)c1ccccc1C#N | 14.6
Cc1cc(C(=O)Nc2cnn(CC(F)(F)F)c2)nc(N(C)C)n1 | 0.91
O=C(CCCn1cccn1)N1C[C@@H](O)[C@H](Oc2cccc(F)c2)C1 | 32.8
Cc1ccc(OCC(C)NC(=O)CN(C)c2ccc(C#N)cn2)cc1 (configuration not stated) | 8.38
